Pf growth 96h – P. falciparum growth inhibition at 96 hour, primary screen for plastid delayed-death inhibitors. actives 6.9% (n = 320,000). Potency, µM (series often up to 28.7 µM), inactives show at the highest dose activity change, negative = inhibition, hits mostly inhibitors. P. falciparum luciferase reporter growth, 96 h. AID 504834; active = well fitted inhibition curve with a large enough effect; inconclusive = small, poorly fitted or top-dose-only effect, or another doubt; inactive = no such curve, though single readings can be large or run the other way; note: potency is the fitted concentration of half-maximal effect; % is set by controls: 0 for no effect and ±100 for the full control effect
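Plates of compound plus infected erythrocytes (2% hematocrit, 0.05% parasitemia final) incubate 96 hours, 37 C, 5% CO2. Detection reagent added; reduced luminescence from the parasites' luciferase reporter flags inhibition.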
SARS PLP yeast – SARS-CoV PLP inhibition in yeast. S. cerevisiae expressing SARS-CoV PLpro, growth rescue. Potency, µM (doses to about 32.9 µM), inactives show at the highest dose activity, positive = growth rescue, usual class: activators. actives 0.19% (n = 330,000). AID 485353; note: potency is the fitted concentration of half-maximal effect; 0% is about no effect; nearly all actives have a fitted effect of over 55% in size
NS1 inh – blocks influenza NS1 protein function; AID 2326; actives 0.4% (n = 270,000); Potency, µM (doses to about 46.1 µM), inactives show at the highest dose activity, positive = more growth; note: potency is the fitted concentration of half-maximal effect; actives are rising curves; nearly all actives have a fitted effect of over 50% in size
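OD600 was taken as the measure of yeast growth restored by compound in an NS1-expressing S. cerevisiae strain. Cells had been washed out of glucose medium and diluted 1:100 into galactose -URA medium, pH 6.0.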
Pf growth 48h – P. falciparum growth inhibition at 48 hours (one generation); AID 504832; P. falciparum luciferase growth in erythrocytes, 48 h; actives 5.9% (n = 310,000); Potency, µM (series often up to 28.7 µM), without a hit: at the top dose activity change, negative = inhibition, actives largely listed as inhibitors; active = well fitted inhibition curve with a large enough effect; inconclusive = small, poorly fitted or top-dose-only effect, or another doubt; inactive = no such curve, though single readings can be large or run the other way; note: potency is the fitted concentration of half-maximal effect; % is set by controls: 0 for no effect and ±100 for the full control effect
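First compound was added to culture medium, then infected red cells at 0.1% parasitemia and 2% hematocrit (final). After incubation at 37 C under 5% CO2, luciferase detection reagent was dispensed and light output recorded.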
Shiga inhibitor – Shiga toxin inhibition; Vero cells, Shiga toxin protein synthesis inhibition reporter; inhibition, % at 38.7 µM; actives 9.2% (n = 290,000); AID 2315; in the data active = inhibition mostly above about 28%, no sharp cut-off; inactive = mostly below about 43%; note: 0% is about no effect
Cycloheximide cs – affects cycloheximide protein synthesis inhibition readout, counter-screen. cell reporter, cycloheximide protein synthesis inhibition counterscreen. max response, %. actives 12% (n = 300,000); in the data active = max response mostly above about 13%, no sharp cut-off; inactive = mostly below about 14%; note: read at 38.3 µM for the half of the compounds with a filed dose; 0% is about no effect
The depositor's hits bear a star; i = inactive; ? = inconclusive; . = no result given. A selection: hits, their analogues and other compounds. The true share with any hit is near 21%. Unless noted, calls come from the whole dose curve.

SMILES	Pf growth 96h	SARS PLP yeast	NS1 inh	Pf growth 48h	Shiga inhibitor	Cycloheximide cs
COC(=O)c1ccccc1NC(=O)/C=C/c1cc(OC)c(OC)c(OC)c1	?	16%	6%	.	-10	-2
CN(C)S(=O)(=O)c1ccc(Cl)c(NC(=O)C2CCN(S(=O)(=O)c3cccs3)CC2)c1	?	0%	.	?	.	.
CCN1C(=O)c2ccccc2S(=O)c2ccc(C(=O)NCc3ccc(OC)cc3)cc21 (stereo not given)	2%	2%	0%	?	-9	-3
COC(=O)Oc1ccc(/C=C/C(=O)OC(C)C)cc1OC(=O)OC	77%	-28%	-11%	55%	49	30*
CC(C)(C)c1ccc(C(=O)NC(=S)N2CCCC2)cc1	5%	-4%	-22%	?	28	32*
CCCCc1cc(=O)oc2cc(OCC(=O)NCCN3CCOCC3)ccc12	-13%	3%	-4%	-9%	-2	-2
Cc1cc(OCC(=O)NNC(=O)c2cnccn2)cc(C)c1Cl	12µM*	16%	-23%	?	-1	-3
O=C(C[n+]1cc(-c2ccc(Cl)cc2)n2c1CCC2)Nc1nc(-c2ccc(F)cc2)cs1	?	-2%	1%	-3%	12	-1
c1ccc(C[N+]23CN4CN(CN(C4)C2)C3)cc1	.	.	-3%	.	.	.
NNC(=O)c1cccc(COc2ccc(Br)cc2)c1	-53%	-30%	27%	282%	149*	68*
COCCN(CCOC)C(=O)c1cc2sc3ccccc3c2s1	?	-8%	-101%	?	68	12
C/C=C/C(=O)[C@@H](C)[C@@H](/C=C/C[Si](C)(C)C)c1ccccc1	.	.	.	.	12	8
N#Cc1ccccc1OCCN1C(=O)c2ccccc2C1=O	-25%	-4%	6%	43%	86*	40*
COc1ccc(Cn2c(C)nc3oc4cc(OC)ccc4c(=O)c3c2=O)cc1	?	4%	2%	?	-13	-8
O=C1/C(=C/c2cccnc2)CCC/C1=C\c1cccnc1	13µM*	-126%	-38%	10µM*	-5	-2
CCSc1ccc([C@@H]2[C@H]3C(=O)N(C)C(=O)[C@H]3[C@]3(C(=O)OC)CCCCN23)cc1	?	-3%	.	12µM*	.	.
CCCC(=O)N1CCN(c2nc3ccc(CC)cc3s2)CC1	?	-2%	-19%	?	134*	36*
FC(F)(F)c1cc(-c2ccco2)nc(NCCc2ccccc2)n1	-4%	-9%	-10%	28%	78	20*
CN(c1ccc(C(=O)NCCCn2ccnc2)cc1)S(C)(=O)=O	-11%	-7%	-9%	15%	-3	-1
CCn1cc(CN2CCC(n3nccc3NC(=O)c3cccc(F)c3)CC2)c(C)n1	1%	-4%	-1%	9%	-15	1
CCOC(=O)N1CCN(C(=O)c2ccc3c(SCC(=O)O)c4c(nc3c2)CCC4)CC1	?	4%	6%	.	-8	-6
COc1cccc(NC(=S)N2CCC(NC(=O)C3CCCCC3)CC2)c1	37%	1%	10%	-17%	-8	-7
CC(C)CN(CC(C)C)C(=O)Nc1cccc([N+](=O)[O-])c1	?	-1%	.	?	23	-2
CCOc1ccc(/C=C2/C(=O)N(c3ccc(OC)cc3)C(=S)N2CC(=O)OC)cc1OCC	?	-27%	-3%	?	12*	30*
Cc1ccc(C)c(S(=O)(=O)N2CCCOC2CNC(=O)C(=O)NC2CC2)c1 (stereo not given)	8%	-4%	6%	1%	-5	2
SMILES	Pf growth 96h	SARS PLP yeast	NS1 inh	Pf growth 48h	Shiga inhibitor	Cycloheximide cs
C[n+]1cccc2ccc3c(c21)OC(N)=C(C#N)C3c1ccccc1 (stereo not given)	7.4µM*	1%	2%	3.7µM*	11	-3
Cc1ccc(Cl)cc1N1CCN(C(=O)C2CCN(S(=O)(=O)c3cnc[nH]3)CC2)CC1	2.6µM*	2%	7%	-6%	-2	0
O=C(Nc1ccccc1)C1=C[C@@H](C2CC2)C[C@@H](OCc2ccc(CO)cc2)O1	7%	-2%	-12%	4%	47*	35*
Cc1ccc(C)c(OCCn2c(CCNC(=O)C3CCCCC3)nc3ccccc32)c1	.	.	.	.	11	1
Cc1occc1C(=O)N/N=C/c1cccc2ccccc12	?	-7%	-31%	37%	87*	44*
CCC1(CC)C(=O)C2=C3C1[C@H](C(=O)OC)C=C(C(=O)OC)C[C@H]3n1c(=O)n(-c3ccccc3)c(=O)n1[C@H]2C (stereo not given in full)	.	.	.	.	-4	-4
COc1cccc(/C=N/NC(=O)CNC(=O)CCc2ccccc2)c1O	153%	0%	-3%	?	66*	30*
COc1ccc(NC(=O)c2cc(-c3ccccc3OC)on2)cc1	2%	3%	2%	?	88*	19*
O=[N+]([O-])c1cccc(-n2cc3ccc([N+](=O)[O-])cc3n2)c1	97%	-3%	.	120%	.	.
CCCCCCSc1cc(-c2nc3cc(C)ccn3c2NC2CCCCC2)ccc1OC	8.3µM*	-3%	.	7.4µM*	.	.
Cc1cc(C(=O)Nc2nc(C)c(C(=O)N(C)C)s2)ccc1[N+](=O)[O-]	?	-6%	-1%	179%	54*	34*
O=C(NCCCN1CCOCC1)c1nn(-c2ccccc2)c(=O)c2ccccc12	-12%	-2%	.	83%	.	.
Cc1cc(NC(=O)c2ccco2)ccc1NC(=O)c1ccco1	88%	-43%	2%	45%	71*	22
Cc1cc(C)nc(NC(=O)C(c2ccccc2)c2ccccc2)n1	60%	11%	5%	3%	-13	-5
COc1cccc(CN2CCN(C3CCOCC3)CC2CCO)c1 (stereo not given)	37%	0%	1%	43%	-5	1
CCN(CC)C(=O)CSc1nc2ccccc2c(=O)n1-c1cccc(OC)c1	.	-2%	-2%	?	2	-1
CCN(CC(=O)Nc1c(F)cccc1F)C(=O)C1CC(=O)N(CCc2ccccc2)C1 (stereo not given)	4%	.	.	-4%	.	.
O=C(CCCOc1ccc(Cl)cc1Cl)N/N=C\C1CCCCC1	-13%	-2%	14%	?	8	-1
O=C(Nc1ccc(-c2csc(Nc3ccc(Cl)cc3)n2)cc1)c1ccccc1	.	5%	.	.	.	.
Cc1ccc(/C=N/NC(=O)c2ccccn2)o1	?	3%	-5%	101%	47*	42*
O=C(N1CCOCC1)N1CCc2ccccc21	12µM*	5%	7%	64%	-15	-2
